Measurements published in the supplement of paper PMC4709259.
Counter-ions that a name gives are not always drawn. ± gives the standard deviation.

system: Jurkat; assay: cell count relative to DMSO control (fraction of control); higher = more cells (less growth inhibition); details: 48 h

Which cell count does the source give for `COc1ccc(OC)c(C(O)CNC(=O)CN)c1` (stereo unspecified) [Midodrine·HCl] (concentration: 25 µM) here?
The cell count was 0.55 ± 0.15.

How did the cell count turn out when `NC12CC3CC(CC(C3)C1)C2` [Amantadine·HCl] (concentration: 25 µM) was run?
The cell count was 0.749 ± 0.17.

How did the cell count turn out when `CCC1=C(C)CN(C(=O)NCCc2ccc(S(=O)(=O)NC(=O)N[C@H]3CC[C@H](C)CC3)cc2)C1=O` [Glimepiride] (concentration: 25 µM) was run?
The cell count was 0.859 ± 0.076.

Which cell count does the source give for `O=C(O)c1cc(-c2ccc(F)cc2F)ccc1O` [Diflunisal] (concentration: 25 µM) here?
Its cell count is 0.666 ± 0.13.

With `Cc1cccc(C)c1OCC(C)N` (stereo unspecified) [Mexiletine·HCl] (concentration: 25 µM) as the compound, how does the cell count read?
The cell count was 0.719 ± 0.014.

With `O=C(O)c1cccnc1` [Niacin (Known As Vitamin B3, Nicotinic Acid And Vitamin Pp)] (concentration: 25 µM) as the compound, how does the cell count read?
The cell count was 0.426 ± 0.096.

With `Nc1c2c(nc3ccccc13)CCCC2` [Tacrine·HCl] (concentration: 25 µM) as the compound, how does the cell count read?
The cell count was 0.854 ± 0.017.

How did the cell count turn out when `Nc1ccn([C@H]2CC[C@@H](CO)O2)c(=O)n1` [Zalcitabine (2',3'-Dideoxycytidine)] (concentration: 25 µM) was run?
Its cell count is 0.336 ± 0.073.

How did the cell count turn out when `COC(=O)C1=C(C)NC(C)=C(C(=O)OCC(C)C)C1c1ccccc1[N+](=O)[O-]` (stereo unspecified) [Nisoldipine] (concentration: 25 µM) was run?
The cell count was 0.342 ± 0.015.

With `CCCCN1CCCCC1C(=O)Nc1c(C)cccc1C` (stereo unspecified) [Bupivacaine·HCl] (concentration: 25 µM) as the compound, how does the cell count read?
Its cell count is 0.656 ± 0.097.

For `OC(c1cc(C(F)(F)F)nc2c(C(F)(F)F)cccc12)C1CCCCN1` (stereo unspecified) [Mefloquine·HCl] (concentration: 2.5 µM), which cell count is on record?
Its cell count is 0.813 ± 0.087.
